This passage reports growth inhibition results from PubChem BioAssay (NCI).

This is part of a sample that, as a whole, favours compounds with a hit. Of some 79,000 tested, about 15% had one in any assay. A number with no mark means an inactive call. The source made the active and inactive calls. Cut-off read from the data, not from the text of the source: active = growth inhibition above about 70%; inactive = the rest.

A short description of test [1]: NCI Yeast Anticancer Drug Screen. Data for the rad50 strain (AID 155).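 Note: 0% = growth of vehicle-only cultures of the same strain.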 Particulars: S. cerevisiae rad50 strain growth inhibition, stronger effect = higher value. The gist of the method: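 Relative growth inhibition (compound vs vehicle) was measured in yeast with a defined repair-gene alteration.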
Test [2] can be described thus: NCI Yeast Anticancer Drug Screen. Data for the mec2-1 strain (AID 157). Conditions: S. cerevisiae mec2-1 strain, stronger effect = higher value. The method, boiled down:
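Yeast mec2-1 mutant treated with compound. Readout: growth inhibition vs vehicle controls.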

Test [3] is described as follows: NCI Yeast Anticancer Drug Screen. Data for the sgs1 mgt1 strain (AID 161).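 Note: 0% = growth of cultures given vehicle only.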 Particulars: S. cerevisiae sgs1 mgt1 strain, stronger effect = higher value. The method, boiled down: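 Inhibition of yeast growth, normalised to vehicle-treated controls, is reported for a strain bearing genetic alterations in DNA damage repair.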
Test [4] is described as follows: NCI Yeast Anticancer Drug Screen. Data for the cln2 rad14 strain (AID 165).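 Note: 0% = growth equal to vehicle treated cultures.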 Conditions: S. cerevisiae cln2 rad14 strain, stronger effect = higher value. The method, boiled down:
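cln2 rad14 yeast strain; compound exposure; growth inhibition read vs vehicle controls.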

A short description of test [5]: NCI Yeast Anticancer Drug Screen. Data for the bub3 strain (AID 167). Conditions: S. cerevisiae bub3 mutant strain, stronger effect = higher value. The gist of the method: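 Screening used yeast with an engineered genetic alteration affecting cell cycle control. Compound-exposed cultures were compared with vehicle cultures, and reduced growth was taken as inhibition.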
Test [6] is described as follows: NCI Yeast Anticancer Drug Screen. Data for the mlh1 rad18 strain (AID 175). Particulars: S. cerevisiae mlh1 rad18 strain growth inhibition, stronger effect = higher value. The method, boiled down:
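Yeast w/ defined DNA-repair lesions; compound exposure; growth vs vehicle controls → % inhibition.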

The mark [7] stands for this setting: at 5.0 µM (retest, dose inferred, filed as 0.5).
Where [8] appears, read: at 50.0 µM (retest, dose inferred, filed as 5.0).

Take `OC(CCN1CCCCC1)(Cc1ccccc1)c1cccc(Cl)c1` (stereo not given): the growth inhibition was 8% in test [1] (setting [7]); 46% in test [1] (setting [8]); 58.1% in test [1] (at 50.0 µM); 4% in test [2] (setting [7]); 40% in test [2] (setting [8]); 26.6% in test [2] (at 50.0 µM). For the same compound, the growth inhibition in test [3] (setting [7]) is 28%; in test [3] (setting [8]), 78% (active); in test [3] (at 50.0 µM) it was 73.1% (active); in test [4] (setting [7]) it was 17%; in test [4] (setting [8]) it was 52%; in test [4] (at 50.0 µM), 77.8% (active). For the same compound, the growth inhibition was 15% in test [5] (setting [7]); 62% in test [5] (setting [8]); 50.9% in test [5] (at 50.0 µM); 17% in test [6] (setting [7]); 64% in test [6] (setting [8]); 60.3% in test [6] (at 50.0 µM).
Take `CC(=O)Nc1ccc(-c2csc(Nc3ccnc4cc(Cl)ccc34)n2)cc1`: the growth inhibition in test [1] (setting [7]) is 12%; in test [1] (setting [8]), 40%; in test [1] (at 50.0 µM) it was 69.8%; in test [2] (setting [7]), -4%; in test [2] (setting [8]) it was 46%; in test [2] (at 50.0 µM) it was 51.4%. Also, the growth inhibition in test [3] (setting [7]) is 9%; in test [3] (setting [8]) it was 69%; in test [3] (at 50.0 µM), 72.8% (active); in test [4] (setting [7]) it was 0%; in test [4] (setting [8]), 4%; in test [4] (at 50.0 µM) it was 41%. In addition, the growth inhibition was -2% in test [5] (setting [7]); 40% in test [5] (setting [8]); 33.3% in test [5] (at 50.0 µM); 3% in test [6] (setting [7]); 27% in test [6] (setting [8]); 82.9% (active) in test [6] (at 50.0 µM).
Take `Nc1ccc2c(c1)[nH]c(=O)c1cc(Cl)c(Cl)cc12`: the growth inhibition in test [1] (setting [7]) was 87% (active); in test [1] (setting [8]), 94% (active); in test [1] (at 50.0 µM), 96.3% (active); in test [2] (setting [7]) it was 27%; in test [2] (setting [8]) it was 60%; in test [2] (at 50.0 µM), 40.4%. For the same compound, the growth inhibition in test [3] (setting [7]) was 49%; in test [3] (setting [8]) it was 70% (active); in test [3] (at 50.0 µM) it was 78.2% (active); in test [4] (setting [7]), 63%; in test [4] (setting [8]), 77% (active); in test [4] (at 50.0 µM), 13.1%. The growth inhibition is -1% in test [5] (setting [7]); 84% (active) in test [5] (setting [8]); 9.65% in test [5] (at 50.0 µM); 53% in test [6] (setting [7]); 85% (active) in test [6] (setting [8]); 92.9% (active) in test [6] (at 50.0 µM).
Take `O=C1C(=O)c2ccccc2C=C1C1CCCCC1`: the growth inhibition in test [1] (setting [7]) was 13%; in test [1] (setting [8]) it was 64%; in test [1] (at 50.0 µM), 85% (active); in test [2] (setting [7]) it was 19%; in test [2] (setting [8]) it was 72% (active); in test [2] (at 50.0 µM), 78.2% (active). Moreover, the growth inhibition was 14% in test [3] (setting [7]); 63% in test [3] (setting [8]); 91% (active) in test [3] (at 50.0 µM); 1% in test [4] (setting [7]); 43% in test [4] (setting [8]); 71.5% (active) in test [4] (at 50.0 µM). In addition, the growth inhibition in test [5] (setting [7]) was 6%; in test [5] (setting [8]), 63%; in test [5] (at 50.0 µM), 64%; in test [6] (setting [7]), 18%; in test [6] (setting [8]) it was 80% (active); in test [6] (at 50.0 µM), 91% (active).
`COC(=O)C(=O)C(C(=O)c1ccc(F)cc1)c1nc2n(c1O)C(=N)N=N2` (stereo not given): the growth inhibition in test [1] (setting [7]) is 1%; in test [1] (setting [8]), 52%; in test [1] (at 50.0 µM), 39.6%; in test [2] (setting [7]), -17%; in test [2] (setting [8]), 46%; in test [2] (at 50.0 µM) it was 77.6% (active). The growth inhibition in test [3] (setting [7]) is 19%; in test [3] (setting [8]), 76% (active); in test [3] (at 50.0 µM), 23.9%; in test [4] (setting [7]) it was 14%; in test [4] (setting [8]), 57%; in test [4] (at 50.0 µM), 59.9%. Besides, the growth inhibition in test [5] (setting [7]) is 14%; in test [5] (setting [8]) it was 67%; in test [5] (at 50.0 µM) it was 35.2%; in test [6] (setting [7]), 24%; in test [6] (setting [8]), 79% (active); in test [6] (at 50.0 µM) it was 34.8%.
As for `C=C1CC2(CCCC3(CC(=C)C(=O)O3)C2(C)C)OC1=O` (stereo not given), the growth inhibition in test [1] (setting [7]) was 20%; in test [1] (setting [8]), 96% (active); in test [1] (at 50.0 µM), 33%; in test [2] (setting [7]), 14%; in test [2] (setting [8]), 98% (active); in test [2] (at 50.0 µM), 38.4%. Further, the growth inhibition was 57% in test [3] (setting [7]); 97% (active) in test [3] (setting [8]); 38.8% in test [3] (at 50.0 µM); 15% in test [4] (setting [7]); 96% (active) in test [4] (setting [8]); 23.1% in test [4] (at 50.0 µM). Besides, the growth inhibition was 7% in test [5] (setting [7]); 96% (active) in test [5] (setting [8]); 44.6% in test [5] (at 50.0 µM); 12% in test [6] (setting [7]); 97% (active) in test [6] (setting [8]); 66.6% in test [6] (at 50.0 µM).
Turning to `CC1(C)NNC(=S)NN1`, the growth inhibition is 2% in test [1] (setting [7]); 12% in test [1] (setting [8]); 5.95% in test [1] (at 50.0 µM); -3% in test [2] (setting [7]); 8% in test [2] (setting [8]); 15.4% in test [2] (at 50.0 µM). Moreover, the growth inhibition in test [3] (setting [7]) is 4%; in test [3] (setting [8]), 14%; in test [3] (at 50.0 µM), 21.3%; in test [4] (setting [7]), 12%; in test [4] (setting [8]) it was 7%; in test [4] (at 50.0 µM), 9.75%. For the same compound, the growth inhibition in test [5] (setting [7]) is 23%; in test [5] (setting [8]), 5%; in test [5] (at 50.0 µM), 2.4%; in test [6] (setting [7]) it was 20%; in test [6] (setting [8]), 8%; in test [6] (at 50.0 µM) it was 41.8%.
For `NC(N)=Nc1ccc(N=C(N)N)cc1`, the growth inhibition in test [1] (setting [7]) is 3%; in test [1] (setting [8]) it was 2%; in test [1] (at 50.0 µM), 92% (active); in test [2] (setting [7]) it was 1%; in test [2] (setting [8]), -2%; in test [2] (at 50.0 µM) it was 99.7% (active). In addition, the growth inhibition was -1% in test [3] (setting [7]); -3% in test [3] (setting [8]); 17.1% in test [3] (at 50.0 µM); 1% in test [4] (setting [7]); 1% in test [4] (setting [8]); 60.8% in test [4] (at 50.0 µM). Further, the growth inhibition was 3% in test [5] (setting [7]); 3% in test [5] (setting [8]); 99.2% (active) in test [5] (at 50.0 µM); 2% in test [6] (setting [7]); 2% in test [6] (setting [8]); 45.5% in test [6] (at 50.0 µM).
For the compound `Clc1ccc(C2=CC(c3ccccc3)N3C(=N[C@H]4CCCC[C@@H]43)N2)cc1` (stereo not given in full), the growth inhibition in test [1] (setting [7]) was 8%; in test [1] (setting [8]), 6%; in test [1] (at 50.0 µM), 55.4%; in test [2] (setting [7]), 4%; in test [2] (setting [8]) it was 4%; in test [2] (at 50.0 µM), 54.2%. Further, the growth inhibition in test [3] (setting [7]) is 6%; in test [3] (setting [8]), 17%; in test [3] (at 50.0 µM), 79.2% (active); in test [4] (setting [7]) it was 11%; in test [4] (setting [8]) it was 33%; in test [4] (at 50.0 µM), 32.2%. For the same compound, the growth inhibition in test [5] (setting [7]) was 14%; in test [5] (setting [8]), 19%; in test [5] (at 50.0 µM), 84.8% (active); in test [6] (setting [7]), 6%; in test [6] (setting [8]) it was 11%; in test [6] (at 50.0 µM) it was 91.8% (active).
As to `CC(=O)NC1CCCCC1CC1CCCCC1` (stereo not given), the growth inhibition in test [1] (setting [7]) is -146%; in test [1] (setting [8]), -23%; in test [1] (at 50.0 µM) it was 19.2%; in test [2] (setting [7]) it was -48%; in test [2] (setting [8]), -44%; in test [2] (at 50.0 µM) it was 20.1%. For the same compound, the growth inhibition in test [3] (setting [7]) is -63%; in test [3] (setting [8]), -32%; in test [3] (at 50.0 µM) it was 35.8%; in test [4] (setting [7]) it was -57%; in test [4] (setting [8]), -52%; in test [4] (at 50.0 µM), 79.2% (active). Further, the growth inhibition in test [5] (setting [7]) was -68%; in test [5] (setting [8]), -49%; in test [5] (at 50.0 µM) it was 24%; in test [6] (setting [7]) it was -125%; in test [6] (setting [8]), -138%; in test [6] (at 50.0 µM) it was 16.9%.
